This note sets out measurements from PubChem BioAssay (Tox21).

Records with an inconclusive call do not appear. A call without a number means that no potency is given here. Calls of active or inactive are those of the source. The call rests on the fitted dose curve; in most records, active means well fitted cell-killing curve with a large enough effect in the repeat runs; inconclusive means weak or mixed curves, or effect the other way; inactive means flat fitted curve, though single readings scatter.

A short description of this experiment: qHTS assay to identify small molecule antagonists of the retinoid acid receptor (RAR) signaling pathway - cell viability counter screen (AID 1159551). Further: nearly all actives have a fitted effect of over 35% in size. The following applies: C3RL4 cells viability, ATP luminescence (CellTiter-Glo), 6 h; series mostly up to 92.4 µM. The source says:
U.S. Tox21 Program National Center for Advancing Translational Sciences [NCATS] NIH Chemical Genomics Center [NCGC] U.S. Environmental Protection Agency [EPA] National Institutes of Environmental Health Sciences [NIEHS] National Toxicology Program [NTP] U.S. Food and Drug Administration [FDA] Tox21 Assay Overview: All-trans Retinoic acid (atRA) is the potent natural metabolite of retinol and plays an important role in normal embryonic development and maintenance of cellular phenotype in adult animals. atRA is the activating ligand for the retinoic acid receptors (RARs) which form heterodimers with retinoid X receptors (RXRs) on the retinoic acid response element (RARE). Through activation of the RAR/RXRs nuclear receptors, atRA regulates the transcription of a large number of protein-coding genes and regulatory RNAs. Intracellular levels of atRA are controlled by the retinol signaling pathway (RSP) that regulates the biosynthesis and catabolism of atRA to maintain physiological levels. Chemicals that interfere with the RSP can cause abnormal intracellular levels of atRA and therefore are potential developmental toxicants. To assess compounds for the potential adverse effect on embryonic development through interfering with retinol signaling, a cell-based RARE luciferase reporter gene assay was used. C3RL4 cell line (OARSA/CFSAN/FDA, Laurel, MD) was used to screen Tox21 10K compound library for identifying inhibitors of the RSP. Also cytotoxicity was assessed by determining the viability of cells based on the quantitation of ATP.
Tox21 Assay Protocol Summary: C3RL4 cells were seeded at 1,000/well in 4 uL of assay medium into white solid 1,536-well tissue culture plates (Greiner Bio-One North America Inc. Monroe, NC) using a Multidrop Combi (Thermo Scientific, Waltham, MA) dispenser. After incubation at 37 C and 5% CO2 for an overnight, 23 nL of compounds dissolved in DMSO, positive control or DMSO only were transferred by a Pintool station (Kalypsys, San Diego, CA). One ul of 1 uM (final concentration) of Retinol was added right after the compound addition by using a Flying Reagent Dispenser (FRD) (Aurora Discovery, San Diego, CA). After 6 hr incubation at 37 C and 5% CO2, 5 uL of CellTiter-Glo reagent (Promega Corporation, Madison, WI) was added to each assay plate using an FRD. Luminescence was quantified on a ViewLux plate reader (PerkinElmer, Waltham, MA) after 30 min incubation at room temperature.
For orientation: qHTS replaces the single test concentration by a dilution series.
Take `CC(=O)Oc1ccc(C(c2ccc(OC(C)=O)cc2)c2ccccn2)cc1`: the Potency entry was “inactive”.

For `CC1(C)O[C@@H]2C[C@H]3[C@@H]4C[C@H](F)C5=CC(=O)C=C[C@]5(C)[C@@]4(F)[C@@H](O)C[C@]3(C)[C@]2(C(=O)CO)O1`, the Potency result was “inactive”.

`CC(C)[N+](C)(CCOC(=O)C1c2ccccc2Oc2ccccc21)C(C)C`: the Potency result is “inactive”.

Turning to `Cc1ccc(/C(=C\CN2CCCC2)c2ccccn2)cc1`, the Potency result was “inactive”.

For `C=CC(C)(O)CCC=C(C)C` (stereo not given), the Potency entry was “inactive”.

Consider `OCCNCCO`, for which the Potency result is “inactive”.

Turning to `CC1(C)C(C=C(Cl)Cl)C1C(=O)OCc1cccc(Oc2ccccc2)c1` (stereo not given), the Potency entry is “inactive”.

In the case of `CC/C(=C(/CC)c1ccc(O)cc1)c1ccc(O)cc1`, the Potency entry is “inactive”.

With `NC[C@H](O)c1ccc(O)c(O)c1`, the Potency entry is “inactive”.

Consider `CCC(=O)O[C@H]1[C@H](O[C@@H]2[C@@H](C)[C@H](O[C@H]3C[C@@](C)(OC)[C@@H](O)[C@H](C)O3)[C@@H](C)C(=O)O[C@H](CC)[C@@](C)(O)[C@H](O)[C@@H](C)C(=O)[C@H](C)C[C@@]2(C)O)O[C@H](C)C[C@@H]1N(C)C`, for which the Potency result is “inactive”.

As to `OC[C@H]1O[C@@H]2O[C@H]3[C@H](O)[C@@H](O)[C@@H](O[C@H]4[C@H](O)[C@@H](O)[C@@H](O[C@H]5[C@H](O)[C@@H](O)[C@@H](O[C@H]6[C@H](O)[C@@H](O)[C@@H](O[C@H]7[C@H](O)[C@@H](O)[C@@H](O[C@H]1[C@H](O)[C@H]2O)O[C@@H]7CO)O[C@@H]6CO)O[C@@H]5CO)O[C@@H]4CO)O[C@@H]3CO`, the Potency result was “inactive”.

Take `C=CCNCC=C`: the Potency entry was “inactive”.

As for `Cc1ccc(C(C)(C)C)cc1`, the Potency entry is “inactive”.

For `Oc1ccc(C(c2ccc(O)cc2)C(Cl)(Cl)Cl)cc1`, the Potency entry is “inactive”.

Take `COc1ccc2nc(N)sc2c1`: the Potency entry was “inactive”.

In the case of `CC[C@]12CCCN3CCc4c(n(c5ccccc45)[C@@](O)(C(=O)OC)C1)[C@@H]32`, the Potency entry is “inactive”.

In the case of `CNC[C@H](O)c1ccc(O)c(O)c1`, the Potency result was “inactive”.

In the case of `FC(F)(F)C(Cl)Br` (stereo not given), the Potency entry was “inactive”.

Regarding `C=C[C@@]1(C)CC(=O)[C@]2(O)[C@@]3(C)[C@@H](O)CCC(C)(C)[C@@H]3[C@H](O)[C@H](OC(C)=O)[C@@]2(C)O1`, the Potency entry was “inactive”.

Consider `CCC/C=C/C=O`, for which the Potency result was “inactive”.

With `CCCCCCC(C)O` (stereo not given), the Potency entry was “inactive”.

Consider `C[C@]12CC[C@@H]3c4ccc(O)cc4CC[C@H]3[C@@H]1CC[C@@H]2O`, for which the Potency result is “inactive”.

In the case of `NCCS(=O)(=O)O`, the Potency entry was “inactive”.

As to `CCCCCCCCCCCCO`, the Potency result is “inactive”.

On to `C=CCOC(=O)C(=C)C`, for which the Potency result is “inactive”.

Consider `c1ccc2c(c1)ccc1ncccc12`, for which the Potency result was “inactive”.

Consider `COc1ccc(-c2coc3cc(O)cc(O)c3c2=O)cc1`, for which the Potency entry was “inactive”.

For the molecule `NCCN`, the Potency result was “inactive”.

In the case of `NCCOCCO`, the Potency result was “inactive”.

As for `CC(C)[C@@H]1CC[C@@H](C)CC1=O`, the Potency result was “inactive”.

Take `C=CC(=O)OCCCC`: the Potency result is “inactive”.

Turning to `CCc1cccc2c3c([nH]c12)C(CC)(CC(=O)O)OCC3` (stereo not given), the Potency result is “inactive”.

Turning to `CC(=O)O[C@]1(C(C)=O)CC[C@H]2[C@@H]3C=C(Cl)C4=CC(=O)CC[C@]4(C)[C@H]3CC[C@@]21C`, the Potency entry was “inactive”.

On to `Nc1ccc2c(O)cc(S(=O)(=O)O)cc2c1`, for which the Potency result is “inactive”.

Take `O=[Se](O)O`: the Potency entry was “inactive”.

As for `COC(=O)c1ccc(C)cc1`, the Potency entry was “inactive”.

As to `ClC/C=C/CCl`, the Potency result is “inactive”.

For `CCCCCC1C(=O)CCC1CC(=O)OC` (stereo not given), the Potency entry was “inactive”.

`CC(=O)Oc1c(C)c(C)c2c(c1C)CC[C@@](C)(CCC[C@H](C)CCC[C@H](C)CCCC(C)C)O2`: the Potency entry was “inactive”.

As to `Cc1ccc2c(c1)C(=O)OC2=O`, the Potency entry was “inactive”.
